Each structure is given as a SMILES string. Where “and” joins values, the source holds several entries; their conditions need not be identical. Equal values may be shown once. This is part of a sample that, as a whole, favours compounds with a hit. Of some 83,000 tested, about 20% had one in any assay.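 Activity criterion: percent growth below 10, measured after cells in 96-well plates were exposed to a single compound concentration for 48 hours.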 Unmarked numbers belong to inactive results. Calls of active or inactive are those of the source.

Data on 37 compounds can be found in PubChem BioAssay (NCI).

For the assay, the system named is MDA-MB-468 breast. Description: NCI-60 one-dose screen, 48 h (100 = growth as untreated, 0 = no growth, -100 = all killed). The note with it: 10 µM unless noted.
Consider `COc1cc2c(c(OC)c1OC)-c1ccc(N)c(=O)cc1[C@@H](NC(C)=O)CC2`, for which the growth is 0.226% (active).

On to `Cc1nnc(NS(=O)(=O)c2ccc(N=Nc3ccc(N)nc3N)cc2)s1`, for which the growth is 120% and 132%. For `CNC(=O)c1c(NC(=O)c2cccc(C(F)(F)F)c2F)sc2c1CCC(=O)C2`, the growth is 0.936% (active). For `Cc1nn(-c2ccccc2)c(Cl)c1/C=N\N=c1/sc2ccccc2n1C` the value was 113%.

`O=C1NC(c2ccc(Cl)c(Cl)c2)=C/C1=C\c1ccccc1`: the growth was 63.3%. Take `CCC1(/C=N/NC(N)=S)NC(=O)NC1=O` (configuration not stated): the growth is 106%. Under `COC(=O)C(CC=O)C(=O)C(=O)Nc1cccc(C(F)(F)F)c1` (configuration not stated) stands 104%. For `CC1(C)C2CCC1(C)C1(C2)OCCS1` (configuration not stated) the value was 89.8%; for `CN(C)CCN(Cc1ccccc1)c1ccc2ccccc2n1`, 92.6%; for `COc1cc([C@@H](CCO)C[C@H](C)c2ccc3ccccc3c2)cc(OC)c1OC`, 17.2%.

On to `COc1cc(/C=C2\Oc3cc(OCC(=O)c4ccccc4)ccc3C2=O)cc(OC)c1OC`, for which the growth is 97%.

With `O=C(/C=C1\C=CN(CCCCO)c2ccccc21)n1ccc2ccccc21`, the growth was 98%. For `C=CC(C)(O)CC/C=C(\CO)C(=O)OC1C(C)OC(O[C@](C)(C=C)CC/C=C(\CO)C(=O)O[C@H]2C[C@@]3(C(=O)OC4OC(CO)C(O)C(O)C4OC4OC(C)C(OC5OC(CO)C(O)C5O)C(OC5OC(CO)C(O)C(O)C5O)C4O)C(CC2(C)C)C2=CCC4[C@@]5(C)CC[C@H](OC6OC(COC7OC(C)C(O)C(O)C7OC7OCC(O)C(O)C7O)C(O)C(O)C6NC(C)=O)C(C)(C)C5CC[C@@]4(C)[C@]2(C)C[C@H]3O)C(O)C1O` (some centres not stated) the value was 19.9%. For `CCCCCCN(CCCCCC)c1ccc(/C=C2/SC(=O)NC2=O)c(C)c1` the value was 80.6%; for `COc1ccc(Cn2cc3c(c2-c2cc(OC)c(OC)c(OC)c2)CCCc2cnoc2-3)cc1N`, 46.7%; for `Cc1nc2sc(C(=O)Nc3cccc4ccccc34)c(N)c2cc1C(=O)/C=C/c1ccccc1`, -3.46% (active). Under `Cc1ccccc1Nc1n[nH]c(Cc2ccccc2)n1` stands 104%. On to `Cc1cccc(NC(=O)Nc2ccc(-c3ccc4c(c3)NC(=O)/C4=C\c3ccc[nH]3)cc2)c1`, for which the growth is -0.651% (active). Under `Cc1ccc(S(=O)(=O)NCCCNc2cc(-c3cn(C(C)(C)C)nc3-c3cccc(O)c3)ccn2)cc1` stands 35.5%; under `COc1ccc(-c2cc(-c3nnc(SCC(=O)Nc4ccc(/C(C)=N\O)cc4)n3-c3ccccc3)c3cc(OC)ccc3n2)cc1`, 62.4%; under `O=[N+]([O-])c1ccccc1C(O)Cc1ccc2ccccc2n1` (configuration not stated), 79.7%.

In the case of `O=C(Nc1ccccc1)P(=O)(O)c1ccccc1`, the growth was 94.3%. Under `CCCCCCCCCCOC(C)=O` stands 110%; under `CCn1c(C)nc2cc(C(N)=O)ccc21`, 102%. For `COc1ccc(C2=C(c3cn(C)c4ccccc34)C(=O)OC2)cc1OC` the value was 1.23% (active); for `CC(C)N(CCCC#N)C(C)C`, 104%. Consider `CCOC(=O)c1cccc(NC2=C(Cl)C(=O)c3nc(C)ccc3C2=O)c1`, for which the growth is -33.4% (active). Regarding `COC(=O)CNc1nc(N(C)O)nc(N(C)O)n1`, the growth was 30.6%. For `CC(=O)Oc1ccccc1C(=O)N=C1[Se]CCCN1C(=O)c1ccccc1OC(C)=O` the value was -19.2% (active). Consider `Cc1ccc2nc(-c3ccc(-n4on4-c4ccc(/C=C/c5ccc(-n6on6-c6ccc(-c7nc8ccc(C)cc8s7)cc6)cc5S(=O)(=O)O)c(S(=O)(=O)O)c4)cc3)sc2c1`, for which the growth is 114%. For `N#CC(C#N)C(C#N)C#N` the value was 99.7%; for `COc1ccc2c(c1)[nH]c(=O)c1c3cccc(F)c3cn21`, 51.8%; for `CCCCCCOc1ccc(/C=N/NC(N)=S)cc1`, 66.9%.

In the case of `O=C(O)c1cn(-c2ccccc2)nc1-c1ccc(O)cc1`, the growth is 98.3%. For `CN1CCN(CC(=O)Nc2nc(-c3cccc(NS(=O)(=O)c4cccc5c(N(C)C)cccc45)c3)cs2)CC1` the value was 38.7%; for `CCOC(=O)C1=C(c2ccccc2)N=C2SC=C(c3ccc(Cl)cc3)N2C1c1ccc(Br)cc1` (configuration not stated), 54.3%; for `CCn1c2ccccc2c2cc(C(O)c3cccc4ncccc34)ccc21` (configuration not stated), 14.2%.
